Results reported in PubChem BioAssay (Tox21).
Results filed as inconclusive are left out. Where a call stands in place of a potency, no number is given. Active and inactive are the calls of the source. Calls come from the whole dose curve.
Potency is the fitted concentration of half-maximal effect.

Test: qHTS assay to identify small molecule antagonists of the estrogen receptor alpha (ER-alpha) signaling pathway using the BG1 cell line (AID 743080);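 note: BG1 cells stimulated with 17beta-estradiol alongside compound; nearly all actives have a fitted effect of over 25% in size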
Details: BG1Luc4E2 ERE-luciferase antagonist mode, luminescence; series mostly up to 70.3 µM
Text: National Center for Advancing Translational Sciences [NCATS]
NIH Chemical Genomics Center [NCGC]
U.S. Environmental Protection Agency [EPA]
National Institutes of Environmental Health Sciences [NIEHS]
National Toxicology Program [NTP]
U.S. Food and Drug Administration [FDA]
Estrogen receptor (ER), a nuclear hormone receptor, plays an important role in development, metabolic homeostasis and reproduction. Endocrine disrupting chemicals (EDCs) and their interactions with steroid hormone receptors like ER causes disruption of normal endocrine function. Therefore, it is important to understand the effect of environmental chemicals on the ER signaling pathway. To identify ER antagonists, BG1-Luc-4E2 cell line (provided by Dr. Michael Denison from University of California) has been used to screen the Tox21 10K compound library. BG1Luc4E2 cell line endogenously expresses full-length ER-alpha and is stably transfected with a plasmid containing four estrogen responsive elements (ERE) upstream of a luciferase reporter gene.
Tox21 Assay Protocol Summary:
BG1-Luc-4E2 cells were cultured in phenol red free assay medium containing 10% charcoal stripped FBS for 5 days before the assay was performed. The cells were dispensed at 4,000 cells/4 uL of assay medium per well into white wall/solid-bottom 1536-well plates using a Multidrop Combi (ThermoFisher Scientific, Waltham, MA) dispenser. The assay plates were incubated at a 37C and 5% CO2 for 24 h, and then 23 nL of compounds dissolved in DMSO, positive controls or DMSO only was transferred to the assay plate using a Pintool station (Kalypsys, San Diego, CA), followed by addition of 1 uL of 17beta-estradiol in assay medium using a Flying Reagent Dispenser (Aurora Discovery, San Diego, CA). After the plates were incubated at 37 C and 5% CO2 for 21.5 h, 1 uL of CellTiter-Fluor reagent (Promega, Madison, WI) of measuring cytotoxicity was added using Flying Reagent Dispenser (FRD) to each well. The assay plates were incubated at 37 C and 5% CO2 for additional 30 min and the fluorescence intensity was quantified by a ViewLux plate reader (PerkinElmer, Shelton, CT). For measuring luciferase reporter gene activity, 4 uL of ONE-Glo reagent (Promega) was added to each plate using an FRD and luminescence was quantified by a ViewLux plate reader after 30 min incubation at room temperature.
For CCCCOCC(C)OCC(C)O (stereo not given), the Potency was “inactive”. For O=C1OC(=O)c2cc([N+](=O)[O-])ccc21, the Potency was “inactive”. For CN(C)C(=O)Nc1ccccc1, the Potency was “inactive”. In the case of C/C=C1\C(=O)C[C@H]2[C@@H]3CCC4=CC(=O)CC[C@]4(C)[C@H]3CC[C@]12C, the Potency is reported as “inactive”. With CCc1cc(S(=O)(=O)O)c2cc(C(C)C)cccc1-2 the Potency was “inactive”. For CCOC(=O)Cn1c(=O)sc2cccc(Cl)c21, the Potency was “inactive”. In the case of CC(C)[N+](C)(C)CC(O)COc1cccc2ccccc12 (stereo not given), the Potency is reported as “inactive”. In the case of C(=C(c1ccccc1)c1ccccc1)c1ccccc1, the Potency is reported as “inactive”. For CC(C)COC(=O)c1ccccc1O, the Potency was “inactive”. With NC(=O)c1c(Cl)cccc1Cl the Potency was “inactive”. For CC(=O)OC(C)(C)C, the Potency was “inactive”. For CC(C)c1cccc(O)c1, the Potency was “inactive”. For CC/C=C\CCCCO, the Potency was “inactive”. For NS(=O)(=O)c1cc2c(cc1Cl)NC(CSCc1ccccc1)=NS2(=O)=O, the Potency was “inactive”. For c1ccc2cnncc2c1, the Potency was “inactive”. In the case of CC(C)N1C(=O)c2ccccc2C1=O, the Potency is reported as “inactive”. For CC(C)(O)C(=O)c1ccc(OCCO)cc1, the Potency was “inactive”. For C1CCCCCCCCCCC1, the Potency was “inactive”. With CCCC(C)C(=O)O (stereo not given) the Potency was “inactive”. In the case of C=C[Si](OC)(OC)OC, the Potency is reported as “inactive”. For COCCOC(=O)CC#N, the Potency was “inactive”. In the case of Cc1cc(C)cc(OCC2CNC(=O)O2)c1 (stereo not given), the Potency is reported as “inactive”. For CC(C)(O)c1ccccc1, the Potency was “inactive”. In the case of CC(C)(C)OC(=O)N1C[C@@H](F)C[C@H]1C(=O)O, the Potency is reported as “inactive”. In the case of O=S(=O)(c1cccc2cnccc12)N1CCCNCC1, the Potency is reported as 6.68 µM (active). For COc1nc(C)nc(N)n1, the Potency was “inactive”. In the case of OCc1ccccn1, the Potency is reported as “inactive”. In the case of NCCN1CCNC1=O, the Potency is reported as “inactive”. For Nc1ccn(C2CO[C@H](CO)O2)c(=O)n1 (stereo not given in full), the Potency was “inactive”. In the case of CC/C=C\C#N, the Potency is reported as “inactive”. With O=C(O)Cc1cc(I)c(Oc2cc(I)c(O)c(I)c2)c(I)c1 the Potency was “inactive”. In the case of CN1[C@@H]2CC[C@H]1CC(NC(=O)n1c(=O)[nH]c3ccccc31)C2 (stereo not given in full), the Potency is reported as “inactive”. With C1COCCO1 the Potency was “inactive”. For Cc1ncc(CSSCc2cnc(C)c(O)c2CO)c(CO)c1O, the Potency was “inactive”. In the case of CC(C)CCCCCCN, the Potency is reported as “inactive”. For COC(=O)CCCCCCCCC(=O)OC, the Potency was “inactive”. For NC(=O)c1ncn([C@@H]2O[C@H](CO)[C@@H](O)[C@H]2O)c1O, the Potency was “inactive”. In the case of NC(=O)c1ncn([C@@H]2O[C@H](CO)[C@@H](O)[C@H]2O)c1N, the Potency is reported as “inactive”. For CCN(CC)C(=O)c1ccc(O)c(OC)c1, the Potency was “inactive”. With CCCOc1ccccc1-c1nc2n[nH]nc2c(=O)[nH]1 the Potency was “inactive”.
